KLK7 zymogen act: proKLK7 zymogen activators, primary screen, biochemical, fluorescence intensity; purified proKLK7, EDANS-DABCYL substrate fluorescence; 100% is mature enzyme control, 0% vehicle; activation, % at 7 µM; 0.9% of 370,000 active; AID 652039, 2013;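 active means activation above the mean of all tested compounds plus 3 SD, computed per campaign excluding outliers beyond control limits, cut at about 13% in these data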
NR3A LBD binder: binders of NR3A ligand-binding domain, primary screen, biophysical, differential scanning fluorimetry, uHTS; AID 1259313, 2017; 2.5% of 340,000 active; NR3A LBD differential scanning fluorimetry, Tm shift; 0% = protein alone, 100% = glycine-bound protein; Tm shift relative to glycine control, % at 25 µM;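 active means melting temperature shift of at least 10% of the positive control shift, at one fixed dose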
ADAM17 inh: ADAM17 inhibitors, primary screen, biochemical, QFRET; inhibition, % at 6.95 µM; Disintegrin and metalloproteinase domain-containing protein 17 (Homo sapiens), P78536; recombinant ADAM17, EDANS/DABCYL FRET peptide cleavage; 0.83% of 370,000 active; AID 720648, 2013;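 active means inhibition above the mean of compounds lying between control limits plus 3 SD, set per campaign, cut at about 8.5% in these data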
ADAM10 inh: human ADAM10 inhibitors, primary screen, biochemical, QFRET, HTS; AID 720582, 2013; recombinant ADAM10, EDANS/DABCYL FRET peptide cleavage, 3 h; 0.62% of 370,000 active; Disintegrin and metalloproteinase domain-containing protein 10 (Homo sapiens), O14672; inhibition, % at 7 µM;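 active means inhibition above a per-campaign cutoff equal to the mean of compounds falling between control-based bounds plus 3 SD, cut at about 20% in these data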
Target sequence (O14672 214-748 limits assumed): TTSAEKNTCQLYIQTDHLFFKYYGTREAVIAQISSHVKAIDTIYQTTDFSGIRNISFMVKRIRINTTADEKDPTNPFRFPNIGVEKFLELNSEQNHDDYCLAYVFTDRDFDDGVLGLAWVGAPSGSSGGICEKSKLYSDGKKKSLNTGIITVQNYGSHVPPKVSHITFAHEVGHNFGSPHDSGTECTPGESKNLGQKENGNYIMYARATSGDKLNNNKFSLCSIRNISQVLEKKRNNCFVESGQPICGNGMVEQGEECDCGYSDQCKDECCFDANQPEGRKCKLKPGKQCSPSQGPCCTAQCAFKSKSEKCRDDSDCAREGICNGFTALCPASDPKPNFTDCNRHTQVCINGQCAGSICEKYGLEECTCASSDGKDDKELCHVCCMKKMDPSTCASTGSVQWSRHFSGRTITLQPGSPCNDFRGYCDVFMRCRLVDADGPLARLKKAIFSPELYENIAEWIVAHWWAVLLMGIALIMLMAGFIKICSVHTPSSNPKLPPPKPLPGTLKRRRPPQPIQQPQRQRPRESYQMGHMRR
AHR act: AHR activators, primary screen, cell-based, luminescence, luciferase reporter, human | AHR-responsive luciferase reporter cells | activation, % at 5 µM | 2.5% of 320,000 active; in the data active means activation above about 47%
rCAG RNA binder: binders of r(CAG) RNA repeats, primary screen, biochemical, fluorescence. inhibition, % at 3 µM. r(CAG) RNA repeat, TO-PRO-1 dye displacement fluorescence. 1.3% of 370,000 active;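 active means inhibition above the plate cutoff, the mean of all test compounds on that plate plus 3 SD, cut at about 35% in these data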;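 further: higher means more dye released from RNA so lower well fluorescence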
ADAM10 ctr: ADAM10 inhibitors, counter-screen for ADAM17 exosite inhibitor project, biochemical, FRET, human ADAM10; inhibition, % at 6.95 µM; AID 743256, 2014; shares compounds with ADAM17 inh; 47% of 2,900 active; recombinant ADAM10, EDANS/DABCYL FRET peptide cleavage, 3 h;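 active means mean inhibition over the triplicate runs exceeds the activity threshold set in the earlier primary screen, cut at about 20% in these data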
ADAM17 confirm: ADAM17 inhibitors, hit retest, confirmation, biochemical, QFRET peptide cleavage. AID 743257, 2014. recombinant ADAM17, EDANS/DABCYL QFRET peptide cleavage. inhibition, % at 6.95 µM. shares compounds with ADAM17 inh. 65% of 2,900 active;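 active means mean inhibition across replicates above the hit cutoff set in the primary screen, cut at about 8.5% in these data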
A number is an active result. An excerpt weighted towards active compounds, which were near 7% of everything screened.

Screening Cc1ccc(Nc2nc(Nc3ccc(C)cc3)nc(SC3=NCCS3)n2)cc1 returned KLK7 zymogen act inactive, NR3A LBD binder inactive, ADAM17 inh 9.8, ADAM10 inh inactive, AHR act 59.6, rCAG RNA binder inactive, ADAM10 ctr 20.4 and ADAM17 confirm 11.8.
For C[C@@H]1C=CCCO[C@]12C(=O)N(Cc1ccc(Br)cc1)c1cccc(Br)c12 the results were KLK7 zymogen act inactive, ADAM17 inh inactive, ADAM10 inh inactive and rCAG RNA binder inactive.
`COC[C@H](NS(=O)(=O)c1ccc(Br)cc1F)[C@@H](O)c1ccccc1` gave KLK7 zymogen act inactive, ADAM17 inh 9.8, ADAM10 inh inactive, rCAG RNA binder inactive, ADAM10 ctr inactive and ADAM17 confirm 10.1.
Screening O=[N+]([O-])c1ccc(Nc2ccc(F)cc2)nc1 returned KLK7 zymogen act inactive, NR3A LBD binder inactive, ADAM17 inh 10, ADAM10 inh inactive, AHR act inactive, rCAG RNA binder inactive, ADAM10 ctr inactive and ADAM17 confirm inactive.
`Cc1ccc(C(C)C)cc1-n1nnc(-c2cccc(Cc3ccc4ccccc4c3)c2)c1C(C)O` (centres undefined) gave KLK7 zymogen act inactive, ADAM17 inh 17.5, ADAM10 inh inactive, rCAG RNA binder inactive, ADAM10 ctr 31.1 and ADAM17 confirm 17.9.
Screening COC(=O)c1cc(C(=O)OC)n(Cc2ccc(C)cc2)c1C returned KLK7 zymogen act inactive, NR3A LBD binder inactive, ADAM17 inh 9.2, ADAM10 inh inactive, AHR act inactive, rCAG RNA binder inactive, ADAM10 ctr inactive and ADAM17 confirm inactive.
`COc1cc(C(C(=O)NC2CCCCC2)N(C(=O)Cc2c[nH]c3ccccc23)c2ccccc2C)cc(OC)c1OC` (centres undefined) gave KLK7 zymogen act inactive, NR3A LBD binder inactive, ADAM17 inh 9.5, ADAM10 inh inactive, AHR act inactive, rCAG RNA binder inactive, ADAM10 ctr 28.4 and ADAM17 confirm 16.2.
COc1nnc(-c2ccc(C(=O)N3C[C@@H]4C[C@H](C3)c3cccc(=O)n3C4)cc2)c2ccccc12 was read as KLK7 zymogen act inactive, NR3A LBD binder inactive, ADAM17 inh 9.6, ADAM10 inh inactive, rCAG RNA binder inactive, ADAM10 ctr inactive and ADAM17 confirm inactive.
Screening O=C(NC1CCCCN(Cc2cccc(F)c2)C1=O)c1cccc(C(F)(F)F)c1 (centres undefined) returned KLK7 zymogen act inactive, ADAM17 inh inactive, ADAM10 inh inactive and rCAG RNA binder inactive.
`O=C(NC1CCCCC1)C(c1ccncc1)N(C(=O)c1csnn1)c1cccc(F)c1` (centres undefined) gave KLK7 zymogen act inactive, NR3A LBD binder inactive, ADAM17 inh inactive, ADAM10 inh inactive, AHR act inactive and rCAG RNA binder inactive.
Screening COC(=O)C1=C(C)N(Cc2ccc(Br)cc2)C(=S)NC1c1cccc(F)c1 (centres undefined) returned KLK7 zymogen act inactive, ADAM17 inh inactive, ADAM10 inh inactive and rCAG RNA binder inactive.
Screening O=C1CCCCC1C(=O)c1cn(-c2ccc(Cl)c(Cl)c2)nn1 (centres undefined) returned KLK7 zymogen act inactive, NR3A LBD binder inactive, ADAM17 inh inactive, ADAM10 inh inactive, AHR act inactive and rCAG RNA binder inactive.
`Cc1ccc(-c2nn3c(C)nnc3s2)cc1NC(=O)c1cccs1` gave KLK7 zymogen act inactive, NR3A LBD binder inactive, ADAM17 inh 11.5, ADAM10 inh inactive, AHR act inactive, rCAG RNA binder inactive, ADAM10 ctr inactive and ADAM17 confirm inactive.
`COc1ccc(C(=O)c2oc3ccc(OC)cc3c2NC(C)=O)cc1` gave KLK7 zymogen act inactive, NR3A LBD binder inactive, ADAM17 inh inactive, ADAM10 inh inactive, AHR act inactive and rCAG RNA binder inactive.
`O=C(O)c1cc(-c2cccc([N+](=O)[O-])c2)n[nH]1` gave KLK7 zymogen act inactive, NR3A LBD binder inactive, ADAM17 inh inactive, ADAM10 inh inactive, AHR act inactive and rCAG RNA binder inactive.
`CN1CC(c2ccccc2Cl)C2(COc3ccccc3C2=O)C12C(=O)Nc1ccccc12` (centres undefined) gave KLK7 zymogen act inactive, NR3A LBD binder inactive, ADAM17 inh 8.9, ADAM10 inh inactive, AHR act inactive, rCAG RNA binder inactive, ADAM10 ctr 43.6 and ADAM17 confirm 25.1.
`COc1ccc(C2C3=C(N=C4SCC(=O)N42)c2ccccc2CC3)cc1OC` (centres undefined) gave KLK7 zymogen act inactive, NR3A LBD binder inactive, ADAM17 inh 9.3, ADAM10 inh inactive, AHR act inactive, rCAG RNA binder inactive, ADAM10 ctr inactive and ADAM17 confirm inactive.
COc1cc2cnc(-c3ccccc3)c(C(=O)c3ccc(F)cc3)c2cc1OC was read as KLK7 zymogen act inactive, NR3A LBD binder inactive, ADAM17 inh inactive, ADAM10 inh inactive, AHR act inactive and rCAG RNA binder inactive.
Screening COC(=O)[C@]12C[C@H](CC(=O)NCc3cccc(C(F)(F)F)c3)C(=O)N(CCC3=CCCCC3)C1=C[C@H](COCc1ccccc1)O[C@@H]2C returned KLK7 zymogen act inactive, ADAM17 inh inactive, ADAM10 inh inactive and rCAG RNA binder inactive.
`C#CCN1CCc2onc(-c3ccc(Br)cc3)c2C1=O` gave KLK7 zymogen act inactive, ADAM17 inh inactive, ADAM10 inh inactive and rCAG RNA binder inactive.
Screening Cc1ccc(C)c(N2CCN(C(=O)CCc3nc(-c4ccc(F)cc4)no3)CC2)c1 returned KLK7 zymogen act inactive, NR3A LBD binder inactive, ADAM17 inh inactive, ADAM10 inh inactive and rCAG RNA binder inactive.
Screening C=CCNc1nc2cc(-c3ccccc3C)sc2c(=O)n1C returned KLK7 zymogen act inactive, ADAM17 inh inactive, ADAM10 inh inactive and rCAG RNA binder inactive.
`CCc1ccc(C(=O)Nc2cc(S(=O)(=O)N3CCOCC3)ccc2N2CCOCC2)cc1` gave KLK7 zymogen act inactive, NR3A LBD binder inactive, ADAM17 inh 9.1, ADAM10 inh inactive, AHR act inactive, rCAG RNA binder inactive, ADAM10 ctr inactive and ADAM17 confirm inactive.

Compound activity: PubChem BioAssay, several laboratories
